The results in this text go back to ChEMBL document CHEMBL3988442, “University of Dundee, Small-Polar-MMV Screening Library” (2021).

The target in one experiment is T1, Aspartate--tRNA(Asp/Asn) ligase (Mycobacterium tuberculosis (strain ATCC 25618 / H37Rv)) (UniProt P9WFW3). Further: in the data most compounds retested in dose-response had high values.
T1 sequence (whole entry): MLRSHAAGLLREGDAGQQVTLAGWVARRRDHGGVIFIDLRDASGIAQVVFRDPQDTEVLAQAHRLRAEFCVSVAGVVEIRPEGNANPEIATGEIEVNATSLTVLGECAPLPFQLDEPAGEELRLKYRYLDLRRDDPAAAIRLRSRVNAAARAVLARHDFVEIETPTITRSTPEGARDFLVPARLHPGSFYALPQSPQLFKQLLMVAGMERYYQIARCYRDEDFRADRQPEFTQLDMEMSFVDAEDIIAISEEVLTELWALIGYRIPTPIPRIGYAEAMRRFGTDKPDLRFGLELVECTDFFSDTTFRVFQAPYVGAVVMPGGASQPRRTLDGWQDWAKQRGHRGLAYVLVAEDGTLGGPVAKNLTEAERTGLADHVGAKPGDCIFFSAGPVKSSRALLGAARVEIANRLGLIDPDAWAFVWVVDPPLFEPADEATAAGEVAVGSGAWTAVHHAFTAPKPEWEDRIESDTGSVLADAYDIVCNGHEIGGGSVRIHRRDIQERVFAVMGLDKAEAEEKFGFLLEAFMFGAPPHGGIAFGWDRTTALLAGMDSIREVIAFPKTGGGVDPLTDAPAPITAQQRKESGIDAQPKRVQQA
As to the kind of experiment: Assay for Asp RNA synthetase-1 from Mycobacterium tuberculosis. It is filed as functional. Also on record: scale not given: direction of the effect not stated beside the values. The following applies: 30 µM.
As to `CCc1n[nH]c(C2CN(Cc3nccn3CC)CCO2)n1` (stereo not given), the Percent Effect was 1.7%.
As to `CN1CCC(NC(=O)NCc2csc(Br)c2)CC1`, the Percent Effect turned out to be 6.12%.
For the compound `Cc1noc(-c2ccc(N3CCCC(C(=O)N4CCSCC4)C3)nc2)n1` (stereo not given), the Percent Effect is -3.39%.
As to `Cc1ccc(C(=O)N2CCC(Oc3ccc(F)cc3F)CC2)c(=O)[nH]1`, the Percent Effect was -4.97%.
As for `CC[C@H](C)[C@H](NC(=O)Cc1csc(-c2cccc(Cl)c2)n1)C(=O)O`, the Percent Effect was determined as 4.59%.
Same read-out and setting: the same measure for `CC(C)C1CN(C(=O)c2ccc(C(N)=O)cc2)CCS1` (stereo not given): 9.66%; for `CC(C)Cc1noc(CN2CCOCC2)n1`: -2.59%; for `CNC(=O)c1cc2c(nc1NC(C)C)CCN(C(=O)NC(C)C)CC2`: -2.07%.
In the case of `NC(=O)CN1CCC(NC(=O)Nc2nccs2)CC1`, the Percent Effect was -4.06%.
On to `CCN(CC)CC1CN(CCc2ccccc2)Cc2nccn2C1` (stereo not given), for which the Percent Effect was -4.79%.
In the case of `Cc1ccc(CC(=O)N2CCOC(c3nc(C(C)(C)C)n[nH]3)C2)cn1` (stereo not given), the Percent Effect was -0.39%.
On to `CC(NC(=O)N(C)Cc1ccsc1)c1ccc2c(c1)NC(=O)CO2` (stereo not given), for which the Percent Effect is -2.41%.
On to `COC(=O)CS(=O)(=O)CCC(=O)N1CCCC1c1ccsc1` (stereo not given), for which the Percent Effect was -1.34%.
On to `O=C(Cn1nc2c(cc1=O)CCCC2)N[C@@H](Cc1ccccc1)C(=O)O`, for which the Percent Effect turned out to be 0.174%.
On the same count and under the same terms, then `FC(F)(F)c1cccc(C2(CNCc3ccncc3)CCOCC2)c1`, with 2.66%; and `O=C(c1cccc2c1OCO2)N1CCCC(n2cccn2)C1` (stereo not given), with -0.706%; and `CCNC(=O)c1nnn(Cc2ccccc2)c1OC`, with 0.29%.
For `O=C(c1ccco1)N1CC[C@H]2[C@H]1CCN2CC1CCOCC1`, the Percent Effect is 1.99%.
Turning to `CN(C)c1ccc(CCCNC(=O)Nc2ccc(C#N)cc2)cc1`, the Percent Effect was -1.77%.
As to `CC(C)C1CN(C(=O)c2nccnc2N)CCS1` (stereo not given), the Percent Effect amounted to 13%.

In a further experiment the target is Shiga toxin 2 (Escherichia coli O157:H7) (UniProt P09385+P09386). As to the kind of experiment: E. coli 0.157:H7 Shiga Toxin SOP - stx2 screening assay. It is filed as functional. Also on record: scale not given: direction of the effect not stated beside the values. Particulars: 30 µM.
As for `O=C(c1cc(C2CC2)on1)N1CCCC(n2cncn2)C1` (stereo not given), the Percent Effect was -16.7%.
Regarding `O=C(CN1CCCS1(=O)=O)NCCOc1ccc2c(c1)CCC2`, the Percent Effect amounted to 9.97%.
`Cn1cc(CN2CCC3(CC(=O)N(c4ccc5c(c4)OCO5)C3)C2)cn1` (stereo not given): the Percent Effect was -15.8%.
Still for that read-out and setting: then `CN(C)c1cc(CNC(=O)Nc2ccc(S(C)(=O)=O)nc2)ccn1`, with -117%; and `O=C(NCc1cccnc1)C1=NN(c2ccccc2)C(=O)CN1`, with -1.16%.
In the case of `O=C(NCCCn1nc2ccccn2c1=O)NC1CCC(O)CC1` (stereo not given), the Percent Effect is -44.5%.
`CCNC(=O)CCN1CCC(c2cc(N3CCOCC3)nc(C)n2)CC1`: the Percent Effect was -10.2%.
On the same count and under the same terms, the same measure for `O=C(NCCO)Nc1cccc(Cl)c1SC(F)F`: -19.7%.
Consider `Fc1cnc(N2CCn3cc(CNc4ccccn4)nc3C2)nc1`, for which the Percent Effect was -67.4%.
Regarding `O=C(c1cccc(F)c1)N1CCN2C[C@H](OCc3cccnc3)C[C@H]2C1`, the Percent Effect was -4.11%.
Still for that read-out and setting: then `O=C(c1cnc(-c2ccco2)s1)N1CCCC1Cn1cccn1` (stereo not given), with -4.37%; and `Cc1ccc(CN2CC[C@H]3OCC[C@@H](c4nc(C)no4)[C@H]3C2)cc1`, with 8.54%; and `NC(=O)c1ccc(OCC(=O)N2CCCC(n3cccn3)C2)cc1` (stereo not given), with 26%.
On to `Cc1noc(C)c1CC(=O)OCC(=O)N1CCc2sccc2C1`, for which the Percent Effect is -7.79%.
Take `COc1ccc(CCC(=O)Nc2cccnc2N2CCCC2)cc1Br`: the Percent Effect is 28.3%.
The same measure, in the same setting: then `COCc1ccccc1CNc1cc(N2CCCC2CO)ncn1` (stereo not given), with -4.23%; and `COc1ccc(OCCNCCn2cccn2)cc1`, with -27.4%.
On to `Cc1cncc(C2CCCN(Cc3cccn3C)C2)n1` (stereo not given), for which the Percent Effect was 10.2%.
In the case of `O=C(NCc1ccco1)[C@H]1C[C@H]2OCC[C@H]2N(C(=O)c2ccncc2)C1`, the Percent Effect worked out at 8.77%.
The same measure, in the same setting: the same measure for `CC1CN(C)c2ccccc2CN1C(=O)c1ccncc1` (stereo not given): -12.6%.
Consider `CCc1n[nH]c(C2CN(Cc3nccn3CC)CCO2)n1` (stereo not given), for which the Percent Effect was -10.4%.
For the compound `CN1CCC(NC(=O)NCc2csc(Br)c2)CC1`, the Percent Effect is 6.77%.
The same measure, in the same setting: then `Cc1noc(-c2ccc(N3CCCC(C(=O)N4CCSCC4)C3)nc2)n1` (stereo not given), with 10.1%.
Regarding `Cc1ccc(C(=O)N2CCC(Oc3ccc(F)cc3F)CC2)c(=O)[nH]1`, the Percent Effect came out at 30.4%.
In the case of `CC[C@H](C)[C@H](NC(=O)Cc1csc(-c2cccc(Cl)c2)n1)C(=O)O`, the Percent Effect was -17.1%.
In the case of `CC(C)C1CN(C(=O)c2ccc(C(N)=O)cc2)CCS1` (stereo not given), the Percent Effect is -45.2%.
Still for that read-out and setting: then `CC(C)Cc1noc(CN2CCOCC2)n1`, with 29.5%.
Take `CNC(=O)c1cc2c(nc1NC(C)C)CCN(C(=O)NC(C)C)CC2`: the Percent Effect was 0.412%.
Consider `NC(=O)CN1CCC(NC(=O)Nc2nccs2)CC1`, for which the Percent Effect is -29.4%.
For `CCN(CC)CC1CN(CCc2ccccc2)Cc2nccn2C1` (stereo not given), the Percent Effect was determined as 4.72%.
As to `Cc1ccc(CC(=O)N2CCOC(c3nc(C(C)(C)C)n[nH]3)C2)cn1` (stereo not given), the Percent Effect was -0.658%.
Same read-out and setting: then `CC(NC(=O)N(C)Cc1ccsc1)c1ccc2c(c1)NC(=O)CO2` (stereo not given), with 18.1%; and `COC(=O)CS(=O)(=O)CCC(=O)N1CCCC1c1ccsc1` (stereo not given), with -0.403%; and `O=C(Cn1nc2c(cc1=O)CCCC2)N[C@@H](Cc1ccccc1)C(=O)O`, with -48%.
Turning to `FC(F)(F)c1cccc(C2(CNCc3ccncc3)CCOCC2)c1`, the Percent Effect is -27.1%.
Turning to `O=C(c1cccc2c1OCO2)N1CCCC(n2cccn2)C1` (stereo not given), the Percent Effect amounted to 17.8%.
Turning to `CCNC(=O)c1nnn(Cc2ccccc2)c1OC`, the Percent Effect is -14.9%.
On the same count and under the same terms, then `O=C(c1ccco1)N1CC[C@H]2[C@H]1CCN2CC1CCOCC1`, with -28%; and `CN(C)c1ccc(CCCNC(=O)Nc2ccc(C#N)cc2)cc1`, with -44.4%; and `CC(C)C1CN(C(=O)c2nccnc2N)CCS1` (stereo not given), with -15.2%.
